Shown are actives, neighbours in structure and some others; about 3.7% of the full set was active somewhere.
PTHR1 agonist: PTHR1 (human) receptor agonism. Q03431. HEK293 GP2 PTHR1 cells, GloSensor cAMP luminescence, 1 h. Potency, µM (doses to about 115 µM), usual class: activators. 410,000 tested, 0.075% active; note: nearly all actives have a fitted effect of over 55% in size
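HEK-293-derived GP2 cells expressing PTHR1 and a GloSensor cAMP reporter, 3,000/well, plated overnight, given luciferin plus IBMX (each 0.5 mM as added) for 1 h at 37 °C, then compound for 1 h at 37 °C. Luminescence was read after 15 min at room temperature.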
B2AR arrestin: beta2AR (human) beta-arrestin recruitment activity; P07550; beta-arrestin recruitment to beta2AR, cell-based reporter; Potency, µM (top dose mostly 46.1 µM), actives largely listed as activators; 330,000 tested, 0.02% active; note: nearly all actives have a fitted effect of over 65% in size
Target sequence (P07550 whole entry, looked up): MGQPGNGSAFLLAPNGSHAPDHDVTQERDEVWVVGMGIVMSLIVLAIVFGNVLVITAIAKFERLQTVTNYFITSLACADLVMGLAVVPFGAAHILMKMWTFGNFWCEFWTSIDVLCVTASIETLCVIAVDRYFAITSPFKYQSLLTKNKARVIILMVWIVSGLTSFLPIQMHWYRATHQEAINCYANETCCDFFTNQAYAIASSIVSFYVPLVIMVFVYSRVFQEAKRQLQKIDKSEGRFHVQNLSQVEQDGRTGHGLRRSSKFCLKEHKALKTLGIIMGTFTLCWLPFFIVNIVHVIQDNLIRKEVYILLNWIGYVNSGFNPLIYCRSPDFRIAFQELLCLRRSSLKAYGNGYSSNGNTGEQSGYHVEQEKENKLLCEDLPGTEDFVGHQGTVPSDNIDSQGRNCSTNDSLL
DRD3 antagonist: D3 dopamine receptor (human) antagonism; P35462; D3R cells, DiscoveRx beta-arrestin luminescence, antagonist mode; stronger effect = lower value; max response, negative = inhibition, %; 360,000 tested, 2.5% active; AID 652054; in the data active = max response below about -50%; inconclusive = no clear call, values can overlap the other calls
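Cells plated overnight at 1500 cells/well, then exposed to library compounds with dopamine controls for 90 minutes at 37 degrees C. DiscoveRx reagent added for 30–60 minutes at room temperature; luminescence read, quantitative HTS format.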
BRCA1 expr act: increases BRCA1 expression | MCF7-BRCA1-FFLuc reporter, luminescence, 48 h; response scale: scaled: vehicle 0%, 10 µM genistein 100% | Potency, µM (highest dose often 46.1 µM), most hits filed as activators | 380,000 tested, 1.1% active; note: nearly all actives have a fitted effect of over 80% in size
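Compounds are tested at multiple concentrations on MCF7 BRCA1-luciferase reporter cells seeded at 2000 per well; after 48 h, a single luminescence end-point is taken and curves fitted to the normalized data.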
DRD3 agonist: D3 dopamine receptor (human) agonism. 410,000 tested, 0.58% active. max activation, %. P35462. D3R DiscoveRx beta-arrestin cells, luminescence, 90 min. AID 652048; in the data active = max activation above about 30%
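Cells at 1500/well, incubated overnight, then treated with pinned compounds (dopamine as control) for 90 min at 37 degrees C. DiscoveRx reagent added for 30 - 60 minutes at room temperature; luminescence read.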
RGS4 inhibitor: inhibitors of human regulator of G protein signaling 4. Potency, µM (highest dose often 114 µM), most hits filed as inhibitors. Transcreener GDP fluorescence polarization, RGS4-accelerated GTP hydrolysis. 390,000 tested, 0.039% active. P49798. AID 504845; note: nearly all actives have a fitted effect of over 75% in size
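MLSMR compounds (23 nl, pin-transferred) preincubated 10 min at room temperature with a 500nM (2x) first reagent, then RGS4 at 900nM (2x) plus Transcreener GDP mix added; fluorescence polarization (620/688 nm) read before and after 90 min at 30 °C.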
Hits are given with their value. Unless noted, calls come from the whole dose curve; as a rule, active = well fitted curve in the direction sought with a large enough effect; inconclusive = small, poorly fitted or top-dose-only effect, or another doubt; inactive = no such curve, though single readings can be large; an effect the other way counts as inactive or inconclusive.

`Cc1ccc(S(=O)(=O)N2C[C@@H](C)[C@]3(C2)[C@H](O)[C@H](OC(=O)Nc2c(C)noc2C)C[C@H]2C(=O)N(c4ccccc4)C(=O)[C@H]23)cc1` gave PTHR1 agonist inactive, DRD3 antagonist inactive, BRCA1 expr act inactive and DRD3 agonist inactive.
For CCC1(c2ccccc2)NC(=O)N(CC(=O)NNC(=O)CCN2CCN(c3ccccc3)CC2)C1=O (stereo not drawn) the results were PTHR1 agonist inactive, B2AR arrestin inactive, DRD3 antagonist -56.3, BRCA1 expr act inactive, DRD3 agonist inactive and RGS4 inhibitor inactive.
`Cc1ccccc1NS(=O)(=O)c1ccc(C2CNC(=O)C2)cc1` (stereo not drawn) gave PTHR1 agonist inactive, B2AR arrestin inactive, DRD3 antagonist -104, BRCA1 expr act inactive, DRD3 agonist inactive and RGS4 inhibitor inactive.
Screening COc1cccc(CCNC(=O)c2cc(COc3cccc(OC)c3)on2)c1 returned PTHR1 agonist inactive, DRD3 antagonist inactive, BRCA1 expr act inactive and DRD3 agonist inactive.
O=C(NCC(c1ccco1)N1CCN(c2ccc(F)cc2)CC1)C1CCCCC1 (stereo not drawn) was read as PTHR1 agonist inactive, B2AR arrestin inactive, DRD3 antagonist inactive, BRCA1 expr act inactive, DRD3 agonist inactive and RGS4 inhibitor inactive.
CCn1cc(Br)c(C(=O)Nc2ccccc2C(=O)OC)n1 was read as PTHR1 agonist inactive, B2AR arrestin inactive, DRD3 antagonist inactive, BRCA1 expr act inactive, DRD3 agonist inactive and RGS4 inhibitor inactive.
`O=C(NCCSc1ncc(-c2ccc(F)cc2)[nH]1)c1ccco1` gave PTHR1 agonist inactive, B2AR arrestin inactive, DRD3 antagonist inactive, BRCA1 expr act inactive, DRD3 agonist inactive and RGS4 inhibitor inactive.
For COc1ccc(OCC(=O)NC(Cc2c[nH]c3ccccc23)C(=O)O)cc1 (stereo not drawn) the results were PTHR1 agonist inactive, DRD3 agonist inactive and RGS4 inhibitor inactive.
Screening CN(C)/C=C/C1=CC(=O)CC(C)(C)C1 returned PTHR1 agonist inactive, B2AR arrestin inactive, DRD3 antagonist inactive, BRCA1 expr act inactive, DRD3 agonist inactive and RGS4 inhibitor inactive.
Nn1cnnc1N/N=C/c1cc(Br)cc(Br)c1O was read as PTHR1 agonist inactive, B2AR arrestin inactive, DRD3 antagonist -90, BRCA1 expr act inactive, DRD3 agonist inactive and RGS4 inhibitor inactive.
For COc1cc(C(C)=O)ccc1Oc1ncnc2c1cnn2-c1ccccc1 the results were PTHR1 agonist inactive, B2AR arrestin inactive, DRD3 antagonist inactive, BRCA1 expr act inactive, DRD3 agonist 36 and RGS4 inhibitor inactive.
For COc1cccc(NC(=O)CC(=O)c2ccc([N+](=O)[O-])cc2)c1 the results were PTHR1 agonist inactive, B2AR arrestin inactive, DRD3 antagonist inactive, BRCA1 expr act 11µM, DRD3 agonist inactive and RGS4 inhibitor inactive.
`CCc1ccc(NC(=O)c2ccc3nc(N)sc3c2)cc1` gave PTHR1 agonist inactive, B2AR arrestin inactive, DRD3 antagonist inactive, BRCA1 expr act 11µM, DRD3 agonist inactive and RGS4 inhibitor inactive.
`COc1cc(C)cc2oc(=O)c(CC(=O)NCCc3ccc(Cl)cc3)c(C)c12` gave PTHR1 agonist inactive, DRD3 agonist inactive and RGS4 inhibitor inactive.
`N#CCC(=O)Nc1ccc(C(=O)NNC(=O)CCN2CCN(c3ccccc3)CC2)cc1` gave PTHR1 agonist inactive, B2AR arrestin inactive, DRD3 antagonist -82.9, BRCA1 expr act inactive, DRD3 agonist inactive and RGS4 inhibitor inactive.
`CC(=O)NC(CC(=O)NCCN1C(=O)S/C(=C\c2ccccc2)C1=O)c1ccccc1` (stereo not drawn) gave PTHR1 agonist inactive, B2AR arrestin inactive, DRD3 antagonist inactive, BRCA1 expr act inactive, DRD3 agonist inactive and RGS4 inhibitor inactive.
Screening O=C(NCc1ccc(OC(F)(F)F)cc1)c1cccc2c1C(=O)c1ccc(N3CCCC3)cc1S2(=O)=O returned PTHR1 agonist inactive, B2AR arrestin inactive, DRD3 antagonist -51, BRCA1 expr act inactive, DRD3 agonist inactive and RGS4 inhibitor inactive.
`O=C(CCCCCN1C(=O)c2ccccc2C1=O)Nc1ccc(C(=O)O)cc1` gave PTHR1 agonist inactive, B2AR arrestin inactive, DRD3 antagonist inactive, BRCA1 expr act inactive, DRD3 agonist inactive and RGS4 inhibitor inactive.
For CCOC(=O)CNC(=O)CC(c1cc(OC)c(OC)c(OC)c1)N1Cc2ccccc2C1=O (stereo not drawn) the results were PTHR1 agonist inactive, BRCA1 expr act inactive, DRD3 agonist inactive and RGS4 inhibitor inactive.
